About 79,000 compounds went through this panel and 15% of them were active in at least one assay; those are over-represented in the sample as a whole. Rule as the data show it: active = growth inhibition above about 70%; inactive = the rest.
Legend:
[1] = NCI Yeast Anticancer Drug Screen. Data for the rad50 strain (AID 155);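 also: 0% = growth of vehicle-only cultures of the same strain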; details: S. cerevisiae rad50 strain growth inhibition; at 50.0 µM; active compounds read high
How it was run: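 Inhibition values express reduced yeast growth in compound-treated cultures relative to vehicle-treated controls.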

[2] = NCI Yeast Anticancer Drug Screen. Data for the mec2-1 strain (AID 157); details: S. cerevisiae mec2-1 strain, at 50.0 µM, active compounds read high
How it was run: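 mec2-1 yeast strain, carrying an alteration in DNA damage repair or cell cycle control, was exposed to compounds; growth inhibition was measured relative to vehicle-treated controls.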

[3] = NCI Yeast Anticancer Drug Screen. Data for the sgs1 mgt1 strain (AID 161);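 also: 0% = growth of cultures given vehicle only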; details: S. cerevisiae sgs1 mgt1 strain, at 50.0 µM, active compounds read high
How it was run: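 Yeast cells carrying a defined DNA-repair defect were exposed to test compounds. Growth inhibition was measured relative to vehicle-treated controls.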

[4] = NCI Yeast Anticancer Drug Screen. Data for the cln2 rad14 strain (AID 165);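 also: 0% = growth equal to vehicle treated cultures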; details: S. cerevisiae cln2 rad14 strain, at 50.0 µM, active compounds read high
How it was run: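 Yeast carrying cln2 and rad14 alterations (cell cycle control and DNA damage repair) were exposed to compounds. Growth inhibition was measured against vehicle-treated controls.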

[5] = NCI Yeast Anticancer Drug Screen. Data for the bub3 strain (AID 167); details: S. cerevisiae bub3 mutant strain, at 50.0 µM, active compounds read high
How it was run: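 Steps: expose the mutant yeast strain to compound; grow alongside vehicle-treated cultures; measure growth; express inhibition against the vehicle cultures.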

[6] = NCI Yeast Anticancer Drug Screen. Data for the mlh1 rad18 strain (AID 175); details: S. cerevisiae mlh1 rad18 strain growth inhibition; at 50.0 µM; active compounds read high
How it was run: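 Growth inhibition of the yeast strain was measured after compound exposure and expressed relative to vehicle-treated controls. The strain carries defined defects in DNA damage repair.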

Measured: growth inhibition

CC(=O)CCc1ccc(Cl)cc1
inactive: [1] -21.6% | [2] -3.55% | [3] -1% | [4] 3.1% | [5] 5.4% | [6] -4.4%

CC(=O)Oc1cc(C)c(OC(C)=O)cc1C
inactive: [1] -11.3% | [2] -14.3% | [3] 3.1% | [4] -1.85% | [5] 16.9% | [6] 14.3%

CCCCCC(CCCCC)c1ccccn1
inactive: [1] -14.3% | [2] -11.4% | [3] 3.95% | [4] 22.4% | [5] 26.9% | [6] 4.1%
